DAX1 inh-1: DAX1 (NR0B1) inhibitors, primary screen, cell-based, HEK293, Gal4-DAX1, luciferase luminescence. 340,000 compounds, 0.99% hits. inhibition, % at 6.75 µM. Nuclear receptor subfamily 0 group B member 1 (Homo sapiens), P51843. HEK293 Gal4-DAX1 luciferase reporter;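 active means inhibition above the mean over all tested compounds plus 3 SD, cut at about 4.2% in these data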;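 further: 0% = DAX1-transfected cells with DMSO and 100% = empty-vector control cells with DMSO; inhibition shows as a rise in luminescence from relieved DAX1 repression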
Target sequence (P51843 207-470 limits assumed): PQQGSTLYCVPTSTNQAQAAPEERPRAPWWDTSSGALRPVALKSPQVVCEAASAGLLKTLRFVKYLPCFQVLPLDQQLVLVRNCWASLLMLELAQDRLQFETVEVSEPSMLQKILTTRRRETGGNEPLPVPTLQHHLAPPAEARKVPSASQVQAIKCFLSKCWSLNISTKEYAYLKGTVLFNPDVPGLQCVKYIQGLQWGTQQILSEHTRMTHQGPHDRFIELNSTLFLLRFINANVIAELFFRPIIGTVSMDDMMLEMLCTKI
hgDAF-12 ag: H. glycines DAF-12 receptor agonists, primary screen, cell-based, luminescence, HEK293, GAL4 fusion, UAS-luciferase; 370,000 compounds, 1.8% hits; HEK293 GAL4-hgDAF12 UAS-luciferase reporter, agonist luminescence; normalized to butyrate control; activation, % at 6.8 µM; Nuclear hormone receptor DAF-12 (Heterodera glycines), GAL4 fusion;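 active means activation above a cutoff set at the mean of all screened compounds plus 3 SD, cut at about 10% in these data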;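 further: 0% = DMSO wells and 100% = sodium butyrate wells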
DAX1 inh-2: DAX1 (NR0B1) inhibitors on StAR promoter, primary screen, cell-based, luminescence, SF-1 (NR5A1), full-length DAX-1. 370,000 compounds, 1.1% hits. inhibition, % at 6.8 µM. AID 652010, 2013. HEK293T StAR-luciferase reporter, SF-1/DAX-1 repression relief;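 active means inhibition above the mean over all tested compounds plus 3 SD, cut at about 3.6% in these data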;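 further: 0% = DAX-1 cells with DMSO and 100% = cells lacking DAX-1 with DMSO; higher inhibition means more luminescence from relief of DAX-1 repression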
hcDAF-12 act: H. contortus DAF-12 nuclear receptor activators, primary screen, cell-based, luminescence, HEK293, lit1-tk-luc reporter; AID 652067, 2013; 370,000 compounds, 1.4% hits; activation, % at 6.8 µM; HEK293 hcDAF-12 lit1-tk-luc reporter; 0% DMSO, 100% Δ7-dafachronic acid;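 active means activation above the mean of all tested compounds plus 3 SD, cut at about 5.5% in these data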;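 further: 100% = response to 3 µM Δ7-dafachronic acid high control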
ssDAF12 agonist: S. stercoralis DAF-12 nuclear receptor activators, primary screen, cell-based, luminescence, HEK293, GRIP1 co-expression, lit1-tk-luc; Nuclear hormone receptor DAF-12 (Strongyloides stercoralis); HEK293 ssDAF-12/GRIP1 lit1-tk-luc reporter; % of 3 µM dafachronic acid response; activation, % at 6.8 µM; 370,000 compounds, 1% hits; AID 652126, 2013;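 active means activation above the mean over all tested compounds plus 3 SD, cut at about 0.9% in these data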;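 further: 0% = DMSO-only wells and 100% = 3 µM delta7-dafachronic acid wells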
AHR activator: AHR activators, primary screen, cell-based, luminescence, luciferase reporter, human. Aryl hydrocarbon receptor (Homo sapiens), P35869. AHR-responsive luciferase reporter cells. activation, % at 5 µM. 320,000 compounds, 2.5% hits. AID 2796, 2010; in the data active means activation above about 47%;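 further: 0% = vehicle wells and 100% = reference agonist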
* = called active by the depositor; . = not tested or not shown. Compounds with a hit are over-represented: about 5.7% of the library has one in this group of screens.

SMILES	DAX1 inh-1	hgDAF-12 ag	DAX1 inh-2	hcDAF-12 act	ssDAF12 agonist	AHR activator
CC1Sc2n(c3ccccc3[n+]2C)N=C1c1ccccc1 (stereo not drawn)	-1	-8	-2	-3	-2	74*
Cc1cccc(C(=O)O/N=C(\N)c2ccc(Br)cc2)c1	1	8	1	6.1*	-1	42
COc1ccc(-n2c(C)cc(/C=C3\C(=N)N4N=C(CC(=O)N5CCOCC5)SC4=NC3=O)c2C)cc1	1	-2	0	-2	-1	3
CCOc1ccc(NC(=O)COC(=O)CC2CC3CCC2C3)cc1 (stereo not drawn)	0	-1	0	-1	-1	0
O=C(NCc1ccccn1)c1ccc(NC(=O)c2ccco2)cc1	1	-1	1	-2	1.3*	13
C[C@@H]1Cn2cnc(C(=O)N(C)Cc3ccccc3)c2C(=O)N1	.	4	1	1	-1	.
Nc1[nH]c(C(=O)c2ccccc2)c(-c2ccc(Br)cc2)c1C(=O)NCCCN1CCOCC1	.	-3	.	-1	-1	.
Cn1cc(Cl)c(-c2nc3ccccc3[nH]2)n1	1	12*	1	4	0	1
O=C(Nc1cccc(-c2csc(Nc3ccccc3)n2)c1)c1cc([N+](=O)[O-])cc(C(F)(F)F)c1	1	4	1	0	-1	31
CN1CCCCC(NC(=O)c2ccc3ccccc3c2)C1=O (stereo not drawn)	.	11*	1	1	-1	.
Cc1cc(CNC(=O)Cn2nc(C)c([N+](=O)[O-])c2C)c2ccccc2n1	0	-2	4.3*	-2	-2	4
Nc1[nH]nc2nc(N3CCCC3)nc(-c3ccccc3)c12	0	0	1	-1	-1	9
Cc1ccc(C2=NS(=O)(=O)N(C)C(C(=O)Nc3ccc4c(c3)OCO4)=C2)cc1	2	10	-1	2	0	53*
NC(N)=Nc1nc(-c2ccccc2)c2ccccc2n1	0	4	-1	-1	-2	68*
Cc1sc2nc(CSC(C)C(=O)Nc3ccccn3)[nH]c(=O)c2c1C (stereo not drawn)	0	4	4.0*	2	-1	6
CSc1nc2ccc(NC(=O)CS(=O)(=O)c3ccccc3)cc2s1	3	11*	2	1	0	.
O=C(Cc1cccs1)N/N=C/C(Cl)=C/c1ccccc1	1	12*	2	3	-1	8
OC1(C#Cc2c(-c3ccsc3)sc3ccccc23)CCCCC1	.	0	0	-1	-1	.
COc1ccc(-n2c(Cc3cccn3C)nnc2SCC(=O)NCc2ccco2)cc1	1	2	0	-2	-2	66*
NC(=S)NN=Cc1ccc(-c2ccc(S(=O)(=O)Nc3ncccn3)cc2)o1	3	-2	0	3	0	10
Cc1nc(Nc2cccc(Cl)c2)c2oc3ccccc3c2n1	-1	4	0	1	-1	38
Cc1nn(C)c(C)c1S(=O)(=O)N(CC(=O)Nc1ccc2c(c1)OCO2)c1ccc(C(C)C)cc1	-1	-4	-1	1	-1	56*
CC(C)OCc1c(C(=O)Nc2nccs2)oc2ccccc12	-1	2	-2	3	0	57*
O=c1c2ccccc2nc(COc2ccccc2)n1/N=C/c1ccc(O)cc1O	-2	0	0	-3	-2	1
COc1ccc(Cc2c(-c3cccc(Br)c3)nc3ccc(Cl)cn23)c(C)c1	.	5	2	2	0	.
N=C1/C(=C\c2ccc(-c3ccc(C(=O)O)cc3)o2)C(=O)N=C2SC=C(c3ccccc3)N12	-1	0	0	2	-1	.
Cc1ccc(C)c(N2N=C(C(=O)Nc3cccc(S(=O)(=O)N4CCCCC4)c3)CCC2=O)c1	1	-2	1	-2	-1	3

Bioassay records from PubChem BioAssay.
